Experimental data taken from PubChem BioAssay (NCI).
This is part of a sample that, as a whole, favours compounds with a hit. Of some 83,000 tested, about 20% had one in any assay.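 Single-dose data. Exposure time 48 hours. Values below 10 considered active.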 A number with no mark means an inactive call. Activity calls are given as the source filed them.

Assays:
Test in all cases: NCI-60 one-dose screen, 48 h (100 = growth as untreated, 0 = no growth, -100 = all killed)
Settings in all cases: 10 µM unless noted
[1] = tested on: NCI-H23 lung
[2] = tested on: NCI-H226 lung
[3] = tested on: NCI-H322M lung
[4] = tested on: HOP-62 NSCLC
[5] = tested on: NCI-H460 lung
[6] = tested on: HOP-92 NSCLC
[7] = tested on: NCI-H522 lung
[8] = tested on: A549/ATCC NSCLC
[9] = tested on: 786-0 renal
[10] = tested on: COLO 205 colon
[11] = tested on: DU-145 prostate
[12] = tested on: K-562 leukemia
[13] = tested on: MALME-3M melanoma
[14] = tested on: MDA-MB-231 breast
[15] = tested on: RXF 393 renal
[16] = tested on: SF-268 CNS
[17] = tested on: SF-295 CNS
[18] = tested on: SF-539 CNS
[19] = tested on: UACC-257 melanoma
[20] = tested on: M14 melanoma

`C=CCn1c(SCC(=O)Nc2ccc(C(=O)/C=C/c3cc(OC)c(OC)c(OC)c3)cc2)nnc1-c1ccccc1` was tested, and the growth [1] was 93%, the growth [2] was 88.5% and the growth [3] was 104%. It also gave a growth [4] of 117%, a growth [5] of 89.8% and a growth [6] of 150%. It also gave a growth [7] of 82.8%, a growth [8] of 85.1% and a growth [9] of 93.1%. It also gave a growth [10] of 101%, a growth [11] of 76.7% and a growth [12] of 48.9%. The growth [13] was 91%, the growth [14] was 98.9% and the growth [15] was 97.8%. The growth [16] was 93.5%, the growth [17] was 92.6% and the growth [18] was 96.2%. It also gave a growth [19] of 81.4% and a growth [20] of 86.9%.

Molecule `O=C1Nc2ccc(Br)cc2/C1=N\N=C/c1cn(Cc2ccccc2)c2ccccc12` has a growth [1] of 94.4%, a growth [2] of 80.5% and a growth [3] of 84%. The growth [4] was 97.2%, the growth [5] was 51.9% and the growth [6] was 106%. The growth [7] was 83.9%, the growth [8] was 91% and the growth [9] was 103%. The growth [10] was 114%, the growth [11] was 95.7% and the growth [12] was 67.4%. For the same molecule, the growth [13] was 115%, the growth [14] was 93.3% and the growth [15] was 58.4%. It also gave a growth [16] of 95%, a growth [17] of 95.9% and a growth [18] of 99.4%. It also gave a growth [19] of 109% and a growth [20] of 106%.

For `CSc1nc(-c2ccco2)c2c(N)[nH]nc2n1`, the growth [1] was 97.7%, the growth [2] was 102% and the growth [3] was 97.8%. The growth [4] was 84.6%, the growth [5] was 97.6% and the growth [6] was 109%. It also gave a growth [7] of 79.4%, a growth [8] of 100% and a growth [9] of 93.4%. It also gave a growth [10] of 123%, a growth [11] of 102% and a growth [12] of 85.6%. The growth [13] was 119%, the growth [14] was 99.1% and the growth [15] was 118%. For the same molecule, the growth [16] was 104%, the growth [17] was 102% and the growth [18] was 97.5%. It also gave a growth [19] of 129% and a growth [20] of 120%.

With `CC(=O)Oc1c2c(nc3c1c1ccccc1n3Cc1ccccc1)-c1ccccc1C2` the growth [1] was 72%, the growth [2] was 85.9% and the growth [3] was 92.2%. The growth [4] was 79.7%, the growth [5] was 98.2% and the growth [6] was 90.5%. It also gave a growth [7] of 51%, a growth [8] of 85.7% and a growth [9] of 91.8%. For the same molecule, the growth [10] was 97.9%, the growth [11] was 99.1% and the growth [12] was 78.4%. For the same molecule, the growth [13] was 102%, the growth [14] was 80.4% and the growth [15] was 116%. For the same molecule, the growth [16] was 93.2%, the growth [17] was 96% and the growth [18] was 94.5%. The growth [19] was 93.2% and the growth [20] was 88.3%.

`COc1ccc(C(=O)c2cc(OC)c(OC)c(OC)c2)cc1OC(=O)C(Cl)(Cl)Cl` gave a growth [1] of 26.9%, a growth [2] of 95.4% and a growth [3] of 38.4%. The growth [4] was 17.3%, the growth [5] was 5.08% (active) and the growth [6] was 50.3%. For the same molecule, the growth [7] was -13.3% (active), the growth [8] was 19% and the growth [9] was 20.9%. For the same molecule, the growth [10] was 13%, the growth [11] was 7.06% (active) and the growth [12] was 7.85% (active). The growth [13] was 74.8%, the growth [14] was 28.7% and the growth [15] was 29.9%. The growth [16] was 34.7%, the growth [17] was 8.77% (active) and the growth [18] was -7.13% (active). The growth [19] was 56% and the growth [20] was -4.45% (active).

`COc1ccc(C(=O)c2cc(OC)c(OC)c(OC)c2)cc1OC(=O)CCl` showed a growth [1] of 24%, a growth [2] of 109% and a growth [3] of 44.5%. The growth [4] was 22%, the growth [5] was 8.25% (active) and the growth [6] was 52.9%. The growth [7] was -12.4% (active), the growth [8] was 23% and the growth [9] was 28.7%. For the same molecule, the growth [10] was 16.4%, the growth [11] was 5.3% (active) and the growth [12] was 13.3%. The growth [13] was 71%, the growth [14] was 34.4% and the growth [15] was 56.6%. For the same molecule, the growth [16] was 37.3%, the growth [17] was 17.3% and the growth [18] was 1.91% (active). For the same molecule, the growth [19] was 48.9% and the growth [20] was 5.59% (active).

`CC(C)C[C@H](C(=O)O)N(C)C(=O)[C@@H]1CCCN1C(=O)[C@H](C)OC(=O)[C@H](CCC(N)=O)NC(=O)[C@@H]1CCC(=O)N1` gave a growth [1] of 109%, a growth [2] of 101% and a growth [3] of 98.5%. The growth [4] was 93.4%, the growth [5] was 111% and the growth [6] was 102%. The growth [7] was 88.7%, the growth [8] was 92.2% and the growth [9] was 96.1%. The growth [10] was 99.3%, the growth [11] was 106% and the growth [12] was 93.2%. The growth [13] was 109%, the growth [14] was 108% and the growth [15] was 135%. The growth [16] was 97.4%, the growth [17] was 93.7% and the growth [18] was 97.7%. For the same molecule, the growth [19] was 95.2% and the growth [20] was 99.9%.

With `CC1(C)[C@@H](O)CC[C@]2(C)[C@H]3CC[C@@H]4[C@H]5[C@H](c6cn(-c7ccccc7)nn6)CC[C@]5(CO)CC[C@@]4(C)[C@]3(C)CC[C@@H]12` the growth [1] was 92.1%, the growth [2] was 80.9% and the growth [3] was 79.7%. The growth [4] was 93.9%, the growth [5] was 78.4% and the growth [6] was 100%. The growth [7] was 69.4%, the growth [8] was 74.5% and the growth [9] was 91.7%. The growth [10] was 95.2%, the growth [11] was 95.4% and the growth [12] was 79.2%. For the same molecule, the growth [13] was 104%, the growth [14] was 84.3% and the growth [15] was 65.3%. For the same molecule, the growth [16] was 76.7%, the growth [17] was 86.5% and the growth [18] was 92.6%. For the same molecule, the growth [19] was 83.6% and the growth [20] was 90.5%.

`Nc1c(C(=O)Nc2ccccn2)sc2nc3c(cc12)CCCCC3` was tested, and the growth [1] was 29.9%, the growth [2] was 77% and the growth [3] was 52.6%. The growth [4] was 40.2%, the growth [5] was 6.46% (active) and the growth [6] was 67.5%. The growth [7] was 2.61% (active), the growth [8] was 20.9% and the growth [9] was 27.6%. For the same molecule, the growth [10] was 6.18% (active), the growth [11] was 12.2% and the growth [12] was 7.25% (active). It also gave a growth [13] of 73.1%, a growth [14] of 46.6% and a growth [15] of 13.1%. The growth [16] was 53.4%, the growth [17] was 15.4% and the growth [18] was 4.89% (active). For the same molecule, the growth [19] was 72.5% and the growth [20] was 10.8%.

Work on `O=c1[nH]c2ccccc2cc1-c1nc2ccncc2[nH]1` yielded a growth [1] of 85%, a growth [2] of 79.6% and a growth [3] of 110%. For the same molecule, the growth [4] was 101%, the growth [5] was 62.4% and the growth [6] was 64.3%. The growth [7] was 90.7%, the growth [8] was 90.4% and the growth [9] was 88.6%. The growth [10] was 83.3%, the growth [11] was 78.8% and the growth [12] was 79.1%. For the same molecule, the growth [13] was 113%, the growth [14] was 98.3% and the growth [15] was 72.5%. The growth [16] was 96.6%, the growth [17] was 78.1% and the growth [18] was 79.1%. For the same molecule, the growth [19] was 111% and the growth [20] was 87.3%.

In the case of `CC(C)(C)c1ccc(O)c(Cc2cc(C(C)(C)C)ccc2O)c1`, the growth [1] is reported as 94.7%, the growth [2] is reported as 89.9% and the growth [3] is reported as 102%. The growth [4] was 85.9%, the growth [5] was 104% and the growth [6] was -39.4% (active). It also gave a growth [7] of 87%, a growth [8] of 92.4% and a growth [9] of 94.2%. For the same molecule, the growth [10] was 110%, the growth [11] was 105% and the growth [12] was 87.1%. For the same molecule, the growth [13] was 104%, the growth [14] was 88.1% and the growth [15] was 101%. It also gave a growth [16] of 93.1%, a growth [17] of 109% and a growth [18] of 108%. For the same molecule, the growth [19] was 86.6% and the growth [20] was 92.3%.

`O=c1c2ccccc2oc2ccc(OCCCCCN3CCCCCC3)cc12` showed a growth [1] of 72%, a growth [2] of 91.4% and a growth [3] of 85.9%. The growth [4] was 92.5%, the growth [5] was 78.9% and the growth [6] was 94.1%. For the same molecule, the growth [7] was 69.9%, the growth [8] was 71.9% and the growth [9] was 78.5%. The growth [10] was 43.6%, the growth [11] was 94.1% and the growth [12] was 21.3%. It also gave a growth [13] of 40.2%, a growth [14] of 77.6% and a growth [15] of 58.6%. The growth [16] was 79%, the growth [17] was 87.8% and the growth [18] was 79.4%. For the same molecule, the growth [19] was 2.91% (active) and the growth [20] was 31.5%.

`COc1cc(/C=C/C(=O)c2cccs2)ccc1OCc1ccc(Cl)nc1` showed a growth [1] of 77.5%, a growth [2] of 86.8% and a growth [3] of 85.9%. It also gave a growth [4] of 102%, a growth [5] of 83.6% and a growth [6] of 85.2%. It also gave a growth [7] of 86.1%, a growth [8] of 99% and a growth [9] of 75.3%. For the same molecule, the growth [10] was 98.1%, the growth [11] was 47.7% and the growth [12] was 41.3%. The growth [13] was 81.9%, the growth [14] was 82.8% and the growth [15] was 94.9%. It also gave a growth [16] of 85.1%, a growth [17] of 105% and a growth [18] of 91%. It also gave a growth [19] of 91.3% and a growth [20] of 82%.

Work on `O=[N+]([O-])c1ccc(Oc2ccc(-c3ccccc3)cc2)cc1` yielded a growth [1] of 85.3%, a growth [2] of 76.7% and a growth [3] of 100%. For the same molecule, the growth [4] was 92.1%, the growth [5] was 92.9% and the growth [6] was 74.3%. The growth [7] was 67.5%, the growth [8] was 91.5% and the growth [9] was 84.6%. For the same molecule, the growth [10] was 109%, the growth [11] was 97.5% and the growth [12] was 70.8%. The growth [13] was 109%, the growth [14] was 88.5% and the growth [15] was 102%. It also gave a growth [16] of 94.5%, a growth [17] of 89.4% and a growth [18] of 94.7%. For the same molecule, the growth [19] was 98.1% and the growth [20] was 98.3%.

For `COc1ccc(C2N(c3cc(OC)c(OC)c(OC)c3)C(=O)C2(F)F)cc1F` (stereo not given), the growth [1] was 37.9%, the growth [2] was 75.5% and the growth [3] was 91.2%. The growth [4] was 38.4%, the growth [5] was 27.2% and the growth [6] was 60.8%. It also gave a growth [7] of 17.5%, a growth [8] of 48.6% and a growth [9] of 75.3%. For the same molecule, the growth [10] was 16.3%, the growth [11] was 25.2% and the growth [12] was 10.5%. It also gave a growth [13] of 64.1%, a growth [14] of 54% and a growth [15] of 49.4%. For the same molecule, the growth [16] was 52.9%, the growth [17] was 48.3% and the growth [18] was 21.6%. For the same molecule, the growth [19] was 50% and the growth [20] was 24.2%.
